Measurements as given in PubChem BioAssay (NCI).
The panel holds about 83,000 compounds, 20% with a hit somewhere; the sample as a whole holds those more often.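 Interpretation: 100, growth as untreated; towards 0, rising growth inhibition; 0, no net growth; 0 to -100, cell death. Compounds scoring below 10 were considered active.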 Values without a mark were called inactive. Active and inactive are the calls of the source.

test system: HOP-92 NSCLC; assay: NCI-60 one-dose screen, 48 h (100 = growth as untreated, 0 = no growth, -100 = all killed); details: 10 µM unless noted
Procedure: Growth inhibition of the HOP-92 human Non-Small Cell Lung tumor cell line is measured as a screen for anti-cancer activity. Cells are grown in 96 well plates and exposed to the test compound for 48 hours. Compounds are tested at a single concentration, which is 10^-5 M for most compounds. The reported endpoint is percent growth (GI% or GIPRCNT), where numbers from 0 - 100% represent growth inhibition, and numbers from -100% - 0 represent cell death. For example, a value of 40 represents 60% growth inhibition. A value of 0 means no net growth occurred over the course of the experiment. A value of -40 indicates 40% of cells at the beginning of the experiment died by the end of the experiment. A value of -100 means all cells are dead at the end of the experiment.
NCI-60 Human Tumor Cell Lines Screen was performed using the standard one-dose NCI protocol, which is described in more detail at https://dtp.cancer.gov/discovery_development/nci-60/default.htm.
Compounds with GIPRCNT values below 10 were considered active. Activity score was based on GIPRCNT using the following formula: […]
Score is 0 for GIPRCNT values of 100 or above, 50 for GIPRCNT values of 0, and 100 for GIPRCNT values of -100.

Compared with `O=C(O)C(Cl)(Cl)C(F)(F)F`, `COC(=O)CCc1c[nH]c2ccc(N(CCCl)CCCl)cc12` is lower in growth: 95.1% for the first, 84.4% for the second.

First: C[C@]12CC[C@H]3[C@@H](C[C@@H]4SC(Nc5ccccc5)=N[C@@]45CC(O)CC[C@]35C)[C@@H]1CCC2O (stereo not given in full)
Second: O=C(Nc1ccncc1F)c1cn(CC2CC2)c2ccccc12
The growth of the first is lower: 104% for the first, 123% for the second.

Compared with `NC(=O)C(Br)c1ccccc1` (stereo not given), `Cc1ccc(C(Cc2ccccc2)NCCO)cc1` (stereo not given) is lower in growth: 99.6% for the first, 74.8% for the second.

Going from `CSc1nc(Cl)cc(N2CC2)n1` to `CNC(=O)Oc1ccc(N(C)C)cc1C(C)C`, the growth rises from 93% to 100%.

Compared with `COc1cc(C=Nc2cccc(Br)c2)ccc1N(CCCl)CCCl`, `ClCCN(CCCl)c1ccc(/C=N/Nc2ncnc3nc[nH]c23)cc1` is higher in growth: 74.8% for the first, 81.3% for the second.

Going from `CC(=O)O[C@H](C[C@H](C(C)C)N(C)C(=O)[C@@H](NC(=O)[C@H]1CCCCN1C)C(C)C)c1cccc(C(=O)N[C@@H](Cc2ccccc2)C[C@H](C)C(=O)O)n1` to `COC(=O)[C@@H](C)C[C@H](Cc1ccccc1)NC(=O)c1nc([C@@H](C[C@H](C(C)C)N(C)C(=O)[C@@H](NC(=O)[C@H]2CCCCN2C)C(C)C)OC(C)=O)sc1C(C)C`, the growth falls from 54.5% to 30.6%.

Compared with `O=C1CCC2(O)[C@@H]3Cc4ccc(O)c5c4[C@]2(CCN3Cc2ccoc2)C1O5` (stereo not given in full), `CCC1(C)CC(CCNCc2ccccc2O)(c2ccc(C)cc2)CCO1` (stereo not given) is higher in growth: 100% for the first, 105% for the second.

Compared with `c1cc2c(c3c1CCNC3)OCO2`, `Fc1ccc(N2COOC3(OOC2)C2CC4CC(C2)CC3C4)cc1` is lower in growth: 120% for the first, 29% for the second.

Going from `O=C([O][Hg][CH2]C1COCC([CH2][Hg][O]C(=O)c2ccccc2)O1)c1ccccc1` (stereo not given) to `O=C1NC(=O)C(=Cc2cn(CCCCCCn3c4ccccc4c(=O)c4ccccc43)c3ccccc23)C(=O)N1`, the growth rises from 77% to 96.1%.

Compared with `COP(=S)(N1CC1)N1CC1`, `COC(=O)[C@@H](C)C[C@H](Cc1ccccc1)NC(=O)c1csc(CC[C@H](C(C)C)N(C)C(=O)[C@@H](NC(=O)[C@H]2CCCCN2C)C(C)C)n1` is lower in growth: 98.6% for the first, 52.8% for the second.

First: COc1ccc2c(c1)c(C1(O)CC(CSC#N)OC1=O)cn2C(=O)c1ccc(Cl)cc1 (stereo not given)
Second: O=C1CN=C(c2ccc(Cl)cc2)c2sccc2N1
The growth of the first is higher: 109% for the first, 97.4% for the second.

First: N/C(=N/N=C/c1ccncc1)N[N+](=O)[O-]
Second: CC(=O)OCc1cc[c]([Hg][Cl])o1
The growth of the first is higher: 115% for the first, 53.8% for the second.

First: COC(=O)[C@@H](C)C[C@H](Cc1ccccc1)NC(=O)c1nc([C@@H](C[C@H](C(C)C)N(C)C(=O)[C@@H](NC(=O)[C@H]2C[C@H](O)CCN2C)C(C)C)OC(C)=O)sc1C(C)C
Second: COC(=O)[C@@H](C)C[C@H](Cc1ccccc1)NC(=O)c1csc([C@@H](C[C@H](C(C)C)N(C)C(=O)[C@@H](NC(=O)[C@H]2CCCCN2C)C(C(F)(F)F)C(F)(F)F)OC(C)=O)n1
The growth of the first is higher: 25% for the first, 12.4% for the second.

First: CCCCCCCC[n+]1ccc2ccccc2c1
Second: C=CC[n+]1ccc(-c2cc[n+](CC=C)cc2)cc1
The growth of the first is lower: 52% for the first, 111% for the second.

`CC1=C(CCCOC(=O)CN)C2=C(C)C3(CC3)[C@@](C)(O)C(=O)C2=C1` was tested, and the growth was 70.5%.

In the case of `COc1ccc(NC([Se])=NC23CC4CC(CC(C4)C2)C3)cc1`, the growth was -6.73% (active).
With `CN(C)C1C(=O)C(C(N)=O)=C(O)C2(O)C(=O)C3=C(O)c4c(O)cccc4C(C)(O)C3CC12.[Cl][Sb]([Cl])[Cl]` (stereo not given) the growth was -5.57% (active).
`CC(C)[C@@H]1NC(=O)[C@]2(C)CSC(=N2)c2csc(n2)CNC(=O)C[C@@H](/C=C/CCS)OC1=O` was tested, and the growth was -21.5% (active).
`CC1=C(CNO)C2=C(C)C3(CC3)[C@@](C)(O)C(=O)C2=C1` was tested, and the growth was -19.6% (active).
For `CN1C(=O)N[C@H]2[C@@H]3NC(=O)c4ccc(Br)n4[C@@H]3C[C@]21O`, the growth was -9.65% (active).
For `CC(=O)[C@H]1CC[C@H]2[C@@H]3CC[C@H]4C[C@H](N)CC[C@]4(C)[C@H]3CC[C@]12C`, the growth was 7.56% (active).
For `ClC1=C(Cl)C(Cl)(C2(Cl)C(Cl)=C(Cl)C(Cl)=C2Cl)C(Cl)=C1Cl`, the growth was -63.5% (active).
With `COC(=O)[C@@H](C)C[C@H](Cc1ccccc1)NC(=O)c1csc([C@@H](C[C@H](C(C)C)N(C)C(=O)C2(NC(=O)[C@H]3CCCCN3C)CCC2)OC(C)=O)n1` the growth was 2.26% (active).
In the case of `CC[C@]12C=CCN3CC[C@@]4(c5ccc(OC)cc5N(C)[C@H]4[C@@](O)(C(=O)OC)[C@@H]1OC(=O)CCCC[P+](c1ccccc1)(c1ccccc1)c1ccccc1)[C@@H]32`, the growth was -30% (active).
With `O=[N+]([O-])c1cc([N+](=O)[O-])c(Cl)cc1Cl` the growth was -80.1% (active).
For `CC12CC=CCC1CCC1C2CCC2(C)C(c3ccc(=O)oc3)CCC12O` (stereo not given), the growth was 1.77% (active).
